From PubChem BioAssay come the findings set out here.

The subject of this assay is XIP peptide (Xip251-270). In words: compounds binding XIP fragment 251-270 – biochemical, small-molecule microarray, fluorescence 635/667 nm, 0.5 µg/mL protein, primary screen (AID 1183). To be noted: fluorescence 635 nm, higher = more signal.
For `CO[C@H]1COC(=O)CC=C[C@H](C)COC(=O)[C@@H](OCc2ccccc2)C=C[C@@H]1C`, the composite z-score turned out to be 0.547.

For `CCN1C(C)=C(C(=O)OC)[C@@H](c2ccccc2)N2C(=O)[C@@]3(C(=O)OC)O[C@@]12[C@@H]1C(=O)N(c2ccccc2)C(=O)[C@@H]13`, the composite z-score is 0.9.

As to `C#CCCCON=C1C[C@@H](O)[C@@H](O)[C@@H]2[C@@H]3C(=O)N(Cc4ccc5c(c4)OCO5)C(=O)[C@@H]3CC[C@H]12`, the composite z-score stood at 0.783.

On to `COc1cc([C@@H]2N[C@H](C(=O)O)Cc3c2[nH]c2ccccc32)cc(OC)c1OC`, for which the composite z-score stood at 0.564.

As for `CO[C@H]1COC(=O)[C@H](C)COC(=O)[C@H](Cc2ccccc2)NC(=O)CC=C[C@H]1C`, the composite z-score worked out at 0.613.

As to `CO[C@@H]1COC(=O)[C@H](C)NC(=O)CC=C[C@@H](C)[C@H](NS(=O)(=O)c2ccc(C)cc2)COC(=O)CC=C[C@@H]1C`, the composite z-score is -0.507.

As to `O=C(O)[C@@H]1Cc2c([nH]c3ccccc23)[C@@H](c2ccccc2)N1`, the composite z-score is 0.0822.

`CO[C@H]1COC(=O)CC=C[C@H](C)[C@@H](OC)COC(=O)[C@H](Cc2ccccc2)NC(=O)CC=C[C@@H]1C`: the composite z-score is -0.42.

In the case of `C[C@@H]1NC(=O)CC=C[C@@H](C)[C@@H]2C=C[C@H](O)[C@@H](COC(=O)[C@H](C)NC(=O)CC=C[C@@H](C)[C@@H]3C=C[C@H](O)[C@@H](COC1=O)O3)O2`, the composite z-score worked out at 0.221.

Take `CCC(=O)[C@]12O[C@@]3([C@@H]4C(=O)OCC[C@@H]41)N(CC)C(C)=C(C(=O)OC)[C@@H](c1ccccc1)N3C2=O`: the composite z-score was -0.499.

Consider `CO[C@H]1COC(=O)CC=C[C@@H](C)COC(=O)[C@@H](C)NC(=O)CC=C[C@@H]1C`, for which the composite z-score came to 0.405.

Turning to `C=CCc1cccc([C@@H]2[C@@H](C)CC[C@H]3C(=O)N4[C@H](c5cccc(CC=C)c5)[C@@H](C)CC[C@H]4C(=O)N23)c1`, the composite z-score is 0.336.

With `CCN1C(C)=C(C(=O)OC)[C@@H](c2ccccc2)N2C(=O)[C@@]3(C(=O)OC)O[C@@]12[C@@H]1C(=O)N(C)C(=O)[C@@H]13`, the composite z-score stood at 0.87.

`CO[C@H]1COC(=O)[C@@H](OCc2ccccc2)C=C[C@H](C)[C@@H](OC)COC(=O)[C@H](OCc2ccccc2)C=C[C@@H]1C`: the composite z-score was -0.267.

For the compound `CO[C@H]1COC(=O)[C@H](CCSC)NC(=O)CC=C[C@@H](C)COC(=O)[C@@H](OCc2ccccc2)C=C[C@@H]1C`, the composite z-score was 0.581.

Take `CO[C@H]1COC(=O)[C@H](C)NC(=O)CC=C[C@@H](C)[C@H](NS(=O)(=O)c2ccc(C)cc2)COC(=O)CC=C[C@@H]1C`: the composite z-score was determined as 0.407.

Consider `CCC(=O)[C@]12O[C@@]3([C@@H]4C(=O)OCC[C@@H]41)N(Cc1ccccc1)C(C)=C(C(=O)OC)[C@@H](c1ccccc1)N3C2=O`, for which the composite z-score is -0.573.

As to `CO[C@@H]1COC(=O)[C@H](COCc2ccccc2)NC(=O)CC=C[C@@H](C)[C@H](OC)COC(=O)[C@H](COCc2ccccc2)NC(=O)CC=C[C@H]1C`, the composite z-score is -0.713.

Regarding `Cc1ccc(S(=O)(=O)N[C@H]2COC(=O)CC=C[C@H](C)COC(=O)N[C@@H](C)C(=O)CC=C[C@@H]2C)cc1`, the composite z-score is 0.619.

As to `C[C@@H]1C=CCC(=O)OC[C@H]2O[C@@H](C=C[C@@H]2O)[C@H](C)C=CCC(=O)OC[C@H]2O[C@H]1C=C[C@@H]2O`, the composite z-score is 0.466.

Take `COc1cccc([C@@H]2[C@@H](C)CC[C@H]3C(=O)N(C)[C@@H](C(C)C)C(=O)N23)c1`: the composite z-score came out at 0.247.

Consider `CC(=O)Nc1ccc([C@H]2[C@H](C)CC[C@H]3C(=O)N4[C@@H](CC[C@@H](C)[C@@H]4c4ccc(NC(C)=O)cc4)C(=O)N32)cc1`, for which the composite z-score turned out to be 0.757.

For the compound `C[C@@H]1CC[C@H]2C(=O)N3[C@@H](CC[C@@H](C)[C@@H]3c3cccc(N4CCOCC4)c3)C(=O)N2[C@H]1c1cccc(N2CCOCC2)c1`, the composite z-score turned out to be 0.705.

As for `COc1cccc([C@@H]2[C@@H](C)CC[C@H]3C(=O)N4[C@H](c5cccc(OC)c5)[C@@H](C)CC[C@H]4C(=O)N23)c1`, the composite z-score worked out at 0.379.

In the case of `C[C@H]1COC(=O)[C@H](Cc2ccccc2)NC(=O)[C@@H](C)COC(=O)[C@H](Cc2ccccc2)NC1=O`, the composite z-score came to 0.342.

On to `CO[C@@H]1COC(=O)[C@@H]2CCCN2C(=O)CC=C[C@@H](C)[C@H](OC)COC(=O)[C@@H]2CCCN2C(=O)CC=C[C@H]1C`, for which the composite z-score is 0.352.

Take `CO[C@@H]1COC(=O)[C@H](C)NC(=O)CC=C[C@@H](C)[C@H](OC)COC(=O)[C@H](C)NC(=O)CC=C[C@H]1C`: the composite z-score came to 0.132.

With `COC(=O)C1=C(C)N(Cc2ccccc2)c2c(C(=O)OC)c(C(=O)OC)c(C(=O)OC)c(=O)n2[C@@H]1c1ccccc1`, the composite z-score was -0.0775.

Turning to `COc1cccc([C@H]2N[C@H](C(=O)O)CC[C@@H]2C)c1`, the composite z-score was -0.567.

Turning to `CO[C@H]1COC(=O)CC=C[C@H](C)[C@@H](OC)COC(=O)CC=C[C@@H]1C`, the composite z-score was determined as 0.695.

Consider `CCN1C(C)=C(C(=O)OC)[C@@H](c2ccccc2)N2C(=O)[C@](O)(C(=O)OC)[C@@H](c3ccccc3)C(C(C)=O)=C12`, for which the composite z-score is -1.35.

`CO[C@H]1COC(=O)[C@H](Cc2ccccc2)NC(=O)CC=C[C@@H](C)[C@H](OC)COC(=O)CC=C[C@@H]1C`: the composite z-score was determined as 0.0418.

`CO[C@@H]1COC(=O)CC=C[C@H](C)COC(=O)[C@H](Cc2ccccc2)NC(=O)CC=C[C@H]1C`: the composite z-score amounted to 0.18.

For `C[C@@H]1CC[C@H]2C(=O)N3CCC[C@H]3C(=O)N2[C@H]1c1ccc(Br)cc1`, the composite z-score was -0.374.

For `C[C@@H]1CC[C@H]2C(=O)N3[C@@H](CC[C@@H](C)[C@@H]3c3cccc(N4CCOCC4)c3)C(=O)N2[C@H]1c1cccc(Br)c1`, the composite z-score was found to be 0.541.
